# Results as given in ChEMBL document CHEMBL3988442, “University of Dundee, Small-Polar-MMV Screening Library” (2021).
# About 13,000 (27%) of roughly 48,000 compounds showed an effect of 50% or more. The list shows a part of the results.
# System: Wolbachia pipientis
# Test: Anti-Wolbachia Cell-Based Screen
# Type: functional
# Set-up: scale not given: in the data most compounds retested in dose-response had high values
# Conditions: 5 µM
row,Compound,Percent Effect
1,NC(=O)C1CN(C(=O)Nc2cc(Cl)cc(Cl)c2)CCO1 (stereo not drawn),-5.843%
2,O=C(C1CC=CC1)N1CCC2(CCN(Cc3cccc(F)c3)CC2)C1,0.9808%
3,Cc1ccc2cc(C3(O)CCN(C)CC3)ccc2n1,-2.467%
4,O=C1CN(Cc2nnc(-c3ccc(Br)cc3)o2)CCN1,-13.92%
5,Cn1ccnc1CN1CCN(Cc2noc(-c3ccccc3)n2)CC1,-3.916%
6,CCc1nccn1CCC(=O)N1C[C@H]2CC[C@@H]1CN(C(=O)N(C)C)C2,-6.839%
7,Cc1ccc(C(=O)N(C)CC(=O)N2CCCC2)c(C)c1,-3.926%
8,CCOCc1nc2c(c(N(C)Cc3ccsc3)n1)CCNCC2,-15.95%
9,Cc1cc(C)c2c(c1)C(CC(=O)O)C(=O)N2 (stereo not drawn),1.764%
10,O=C(CCOc1ccc(Cl)cc1)NCCCn1cccn1,101.2%
11,Cc1cccc(OC2CCN(S(=O)(=O)Cc3cccc(F)c3)CC2)n1,-8.664%
12,COCCN1CCC2(CC1)CC(c1cccnc1)C(=O)N2C (stereo not drawn),119.4%
13,CCc1cnc(N2C[C@H]3CN(Cc4ccc(OC)cc4)C(=O)[C@H]3C2)nc1,-6.562%
14,O=C(O)C(F)(F)F.O=C(O)C(F)(F)F.c1cncc(C2COC3(CCN(CC4CCOCC4)CC3)C2)c1 (stereo not drawn),107.8%
15,Cc1cc(NCCc2nc(C)cs2)nc(-c2cccnc2)n1,101.8%
16,CCN(CC)C(=O)[C@@H]1C[C@H](NC(=O)c2ccn(C(C)(C)C)c2)CN1C,-2.667%
17,CN(CCN1CCN(c2ccccc2)CC1)C(=O)Nc1ccccn1,-17.55%
18,CC(C)C(=O)N1CCOC2(COCCN(c3ncccn3)C2)C1 (stereo not drawn),1.497%
19,OC1(CN2CCCC2)COCCN(c2cc(C(F)(F)F)ccn2)C1 (stereo not drawn),99.83%
20,COc1c(F)cc(NC(=O)NCc2nncn2C2CC2)cc1F,-0.8393%
21,Cc1noc(OCCOc2ccc(C#N)cc2)n1,1.206%

row,Compound,Percent Effect
1,CCC(C)(CC(=O)O)NC(=O)Cc1ccccc1F (stereo not drawn),-2.363%
2,O=S(=O)(c1ccc(Cl)s1)N1CCCn2ncnc21,95.01%
3,Cl.Cl.OC(CN1CCN(Cc2ccccc2)CC1)C1CC1 (stereo not drawn),1.667%
4,Cn1ccnc1CN1CCC2(CC1)CCN(Cc1ccoc1)C2.O=C(O)C(F)(F)F.O=C(O)C(F)(F)F,-4.24%
5,CC1COCCN1Cc1nc(-c2cccc(C(F)(F)F)c2)no1 (stereo not drawn),102.5%
6,CCc1cnc(N2CC3(CCN(C(=O)c4ccoc4)C3)C2)nc1,-9.292%
7,CCn1nc(C)c(CCn2ccnc2-c2cc3n(n2)CCNC3)c1C,7.532%
8,COCCN1CCC2(CCN(Cc3cccs3)CC2)C1=O.O=C(O)C(F)(F)F,6.379%
9,CC(=O)NCC1CCN(c2cc(C(C)C)nc3ccnn23)CC1,-0.4994%
10,NS(=O)(=O)N1CCC(CSc2ccccc2)C1 (stereo not drawn),-8.118%
11,Cc1cc(F)ccc1S(=O)(=O)NCC(O)c1cccn1C (stereo not drawn),-4.916%
12,Cc1cc(C(=O)N2CCCC2)ccc1NCC(=O)N1CCCCC1C (stereo not drawn),98.59%
13,NC(=O)c1cccc(CC2CCN(C(=O)Cn3cnnn3)C2)c1 (stereo not drawn),-10.16%
14,Cc1nc(C(=O)N2C[C@@H]3COC[C@]3(COCc3cccnc3)C2)cs1,-15.42%
15,O=C(N1CCN(c2ccccc2O)CC1)C1(O)Cc2ccccc2C1,-7.176%
16,CCNC(c1cccnc1)c1ccc(F)c(F)c1 (stereo not drawn),-4.502%
17,Cc1cnn(C2CN(CC(O)c3ccc4c(c3)OCCO4)C2)c1 (stereo not drawn),-3.679%
18,COc1cccc(-n2cc(CN(C)C(=O)c3cc[nH]n3)cn2)c1,-0.6043%
19,CCN1C[C@H]2CCN(C(=O)C3CCCO3)CC[C@H]2S1(=O)=O (stereo partly drawn),-2.394%
20,Cc1cc(C(=O)N2CCC(c3nnc(Cn4ccnc4)n3C)CC2)cs1,95.2%
21,CN(C)S(=O)(=O)N1CCN(CC2CCOc3ccccc3C2)CC1 (stereo not drawn),-1.148%

row,Compound,Percent Effect
1,CCN1C[C@H]2C3(CCN(C(C)=O)CC3)CC[C@@]2(C(=O)N(C)C)C1.O=C(O)C(F)(F)F,6.202%
2,O=C(NCC1CC1)C1CCC2(CCN(C(=O)c3ccncc3)CC2)O1.O=C(O)C(F)(F)F (stereo not drawn),111.8%
3,COc1ccc(CN2C[C@@H]3[C@H](CC(=O)N4CCCC4)[C@@H]3C2)cc1.O=C(O)C(F)(F)F,-9.887%
4,COC(=O)c1ccc(N2CCC(N(C)c3ccccc3)CC2)nn1,-3.944%
5,CN1C(=O)[C@H]2CC[C@@H]1CN(C(=O)c1nnc3n1CCCCC3)C2,10.69%
6,CCOCc1ncn2c1CN(C(=O)Nc1cccc(C)c1)CC2,-4.198%
7,Cc1cc(C)n(CC2CCCN2C(=O)c2ccc3ccccc3n2)n1 (stereo not drawn),90.81%
8,OCCNc1cc(-c2nccnc2N2CCCC2)c2cc[nH]c2n1,104.7%
9,COc1c(CNC2CCN(C(=O)C(C)C)CC2)c(C(C)C)nn1C,121.5%
10,Cc1noc(C2CCCN(C(=O)c3cc(Cl)c(Cl)n3C)C2)n1 (stereo not drawn),3.125%
11,CCS(=O)(=O)N1CCC2(CN(c3cccc(F)c3)C(=O)CN2C)C1.O=C(O)C(F)(F)F (stereo not drawn),7.629%
12,Cn1ccnc1CN1CCCCC1Cn1cccn1 (stereo not drawn),5.027%
13,COC(=O)COc1c(F)cc(Br)cc1C(C)=O,110.5%
14,CN1CCC(c2n[nH]c(=O)n2-c2cccc(Cl)c2)CC1,-11.2%
15,Cc1ccc(C)c(-n2cc(CN3CCOCC3)c(-c3ccccc3)n2)c1,9.149%
16,CCCN1CCc2nc(N3CCOCC3)nc(NC(C)C)c2C1,-9.413%
17,CCc1nc2ccccc2c(=O)n1CC1(O)CCN(C(=O)C(C)C)CC1,101.9%
18,c1ccc2oc(NC3CCCN(Cc4noc(C5CC5)n4)C3)nc2c1 (stereo not drawn),2.188%
19,COC(=O)c1cccn1C1CCN(Cc2cnc3ccccn23)CC1,132%
20,CCC(CNC1CCN(C(C)=O)CC1)Oc1cccc(C)c1 (stereo not drawn),3.033%
21,Cc1cccc(OC2CCN(c3nccnc3C#N)CC2)n1,4.563%
